Reference: the OligoGym collection

target: MFNG; assay: pooled miR-30 sensor sort-seq; sequence = guide strand; details: shRNA

Sequence	sensor-assay potency score (higher = more potent)
TTTGTCTGGGCTGTCGGTGAAG	-0.931
TCTTGCAGGACAGAGCTGGGTG	-0.336
TTGCGATTGATGCAGAAGCCAG	-1.46
TTGCACTCAATGATATAGCCCA	-0.194

target: MFRP; assay: as above; details: shRNA

Sequence	sensor-assay potency score (higher = more potent)
TGGAACTGTAGTTCTATGCTGT	-0.0204
TCAAACTTGCACTCGTCCTGAG	0.173
TTGTCATCGCTGCCATCGGTGC	-1.66
TGGTGTTGTAGCTCAGACCGAG	-0.523
TGTAGTTCTATGCTGTGTCCGG	-0.086
TAGTTCTATGCTGTGTCCGGCA	-0.362
TATGCTGAGGGCTTCGATCTTG	-0.113
TTGCAGAACTCGGTCTTGCTCG	-0.303
TACTGCTGCAGGTAGCTGGGAG	-0.172
TGAAGTTGTGGAACTGTAGTTC	0.0577
TGTCCTAAACAGCACAGCCAGC	-1.58
TTGGTGAGGGTACTGCTGCAGG	-0.958
